Measurements published in paper PMC11006913.

Target: NKX3-2 (Homo sapiens, UniProt P78367 192-278)
Experiment: PBM; 200 nM protein, PBS
Details: dsDNA, one strand shown

NKX3-2, sequence (P78367 192-278): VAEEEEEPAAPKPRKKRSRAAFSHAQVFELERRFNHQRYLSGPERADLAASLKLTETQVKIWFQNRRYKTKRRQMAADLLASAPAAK

Row | Sequence | binding signal
1 | ATCCCGCC | 10.7 upbm affinity estimate (log intensity, higher = more binding, comparable within an allelic series)
2 | CCGCTCAG | 10.6 upbm affinity estimate (log intensity, higher = more binding, comparable within an allelic series)
3 | AGGCATGG | 10.5 upbm affinity estimate (log intensity, higher = more binding, comparable within an allelic series)
4 | CGTTAACG | 10.5 upbm affinity estimate (log intensity, higher = more binding, comparable within an allelic series)
5 | CAAGTGCG | 12.3 upbm affinity estimate (log intensity, higher = more binding, comparable within an allelic series)
